The values below come from PubChem BioAssay.

For some assays here: Potency and affinity values are given separately. The source made the active and inactive calls.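 The calls were made as follows, unless noted: active = dose curve with midpoint inside tested range, moderate steepness, plateau gap beyond fit error, low compound glow and bead-link interference; inactive = the rest.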

The first test concerns Ras-related protein Rab-7a (dog), GTP binding. Nature of the test: Rab7 GTP binding inhibitors, potency, dose response, biochemical, wildtype, multiplex bead flow cytometry (AID 1336; call rule not given here). The note with it: bead-based flow cytometry, fluorescent GTP binding to Rab7; series mostly up to 100 µM; GTP binding, % of control: at the top concentration.
As to `NC(=O)c1c(NC(=O)c2cnccn2)sc2c1CCCC2`, the “GTP binding, % of control” value is 137% (inactive).

For `COc1ccc(CC(=O)Nc2ccc(S(=O)(=O)NC(C)C)cc2)cc1`, the “GTP binding, % of control” value is 74.5% (inactive).

As for `Cc1cccc(CN2C(=O)N/C(=C/c3ccc(C)s3)C2=O)c1`, the “GTP binding, % of control” value is 87.3% (inactive).

As for `COc1ccc(S(=O)(=O)N2CCOCC2)cc1C(=O)Nc1nc2ccccc2s1`, the “GTP binding, % of control” value is 65.4% (inactive).

`Cc1n[nH]c(=S)c2nn(-c3cccc(Cl)c3)c(C)c12`: the “GTP binding, % of control” value was 71.8% (inactive).

Take `O=C(O)c1ccc(CNCc2ccc(F)cc2)cc1`: the “GTP binding, % of control” value is 86.8% (inactive).

For `CCOc1ccc(NC(=S)N=Nc2c(O)[nH]c3ccccc23)cc1`, the “GTP binding, % of control” value was 70.7% (inactive).

For `COc1cccc(Nc2c(F)c(F)c(F)c(F)c2C(=O)O)c1`, the “GTP binding, % of control” value was 73.1% (inactive).

With `Oc1c(C(c2ccccn2)N2CCOCC2)ccc2cccnc12` (stereo not given), the “GTP binding, % of control” value was 73.9% (inactive).

With `COc1ccc2c(c1)c(C(=O)O)cn2CCOc1ccccc1C`, the “GTP binding, % of control” value was 83.5% (inactive).

With `Cc1cccc(C)c1CCNc1ncccc1C(=O)O`, the “GTP binding, % of control” value is 102% (inactive).

In the case of `Cc1[nH]c2ccccc2c1C(=O)CNc1nccs1`, the “GTP binding, % of control” value is 66.8% (inactive).

In the case of `CCCCCCCCCCCC(=O)c1c(O)cccc1O`, the “GTP binding, % of control” value was 87.9% (inactive).

As for `CCOc1ccc(-n2c(C)nc3cc(C(=O)NCc4ccc5c(c4)OCO5)ccc32)cc1`, the “GTP binding, % of control” value was 49% (inactive).

For the compound `COc1ccc(S(=O)(=O)N2CCN(CC(=O)Nc3cc(C(F)(F)F)ccc3Cl)CC2)cc1`, the “GTP binding, % of control” value was 60.5% (inactive).

`COc1cc(/C=N\NC(=O)CNC(=O)C2COc3ccccc3O2)ccc1O` (stereo not given): the “GTP binding, % of control” value is 67.5% (inactive).

`Cc1cc(C)cc(Nc2cc(C(=O)O)c3ccccc3n2)c1`: the “GTP binding, % of control” value was 62.8% (inactive).

As to `Cc1sc2nc3c4ccccc4c(NCc4ccco4)nn3c(=O)c2c1C`, the “GTP binding, % of control” value is 58.2% (inactive).

As for `COc1ccccc1Nc1nc(-c2c(C)nc3ncccn23)cs1`, the “GTP binding, % of control” value is 72.4% (inactive).

With `O=C(O)c1cc(C(=O)O)cc(-c2ccc(/C=c3/sc4nc5ccccc5n4c3=O)o2)c1`, the “GTP binding, % of control” value is 76.9% (inactive).

As to `CC(=O)Nc1cccc(C#CC(=O)c2ccc([N+](=O)[O-])cc2)c1`, the “GTP binding, % of control” value is 155% (inactive).

Consider `CC(C)c1nc2oc3c(=O)[nH]cnc3c2c2c1CCC2`, for which the “GTP binding, % of control” value was 53.6% (inactive).

`OCCC1CN(Cc2ccccc2O)CCN1CCc1ccccc1` (stereo not given): the “GTP binding, % of control” value was 71% (inactive).

With `Cc1ccccc1-n1c(SCc2c(C)noc2C)nnc1-c1cccnc1`, the “GTP binding, % of control” value was 71.3% (inactive).

In the case of `COc1ccc(C2=Nn3c(nnc3-c3ccccn3)SC2)cc1OC`, the “GTP binding, % of control” value was 60.5% (inactive).

Regarding `C/C(=N\NC(=O)c1ccc(Cl)c(S(=O)(=O)Nc2ccccc2Cl)c1)c1ccncc1`, the “GTP binding, % of control” value is 58% (inactive).

In the case of `O=S(=O)(CC(CN1CCOCC1)N1CCOCC1)c1ccccc1` (stereo not given), the “GTP binding, % of control” value was 92.7% (inactive).

On to `COc1cc(CCNc2ccc3nnc(-c4ccccc4)n3n2)cc(OC)c1OC`, for which the “GTP binding, % of control” value is 58.4% (inactive).

With `COc1ccc(N(CC(=O)Nc2cccc(C)c2C)S(=O)(=O)c2c(C)n[nH]c2C)cc1`, the “GTP binding, % of control” value was 80.5% (inactive).

For the compound `COc1ccc(-c2nn3c(-c4ccccn4)nnc3s2)cc1OC`, the “GTP binding, % of control” value is 67.6% (inactive).

Regarding `O=C(O)C1=C[C@H](c2ccc(C(F)(F)F)cc2)C[C@H](OCc2ccc(CO)cc2)O1`, the “GTP binding, % of control” value was 85.6% (inactive).

Regarding `N#CCc1c(C#N)c(N)nc(N2CCN(C=O)CC2)c1C#N`, the “GTP binding, % of control” value was 87.9% (inactive).

Regarding `Cc1ccc(Nc2cc(C(=O)O)c3ccccc3n2)cc1C`, the “GTP binding, % of control” value is 69.6% (inactive).

For the compound `Cc1ccc(C2=NN(S(=O)(=O)c3ccccc3)C(c3ccccc3O)C2)cc1` (stereo not given), the “GTP binding, % of control” value was 98.4% (inactive).

As to `Cc1ccccc1COc1cccc(C)c1C(=O)O`, the “GTP binding, % of control” value is 77.5% (inactive).

For the compound `CCn1c(SCC(=O)O)nnc1-c1cc2c(C)nn(-c3ccccc3)c2s1`, the “GTP binding, % of control” value is 68.8% (inactive).

Consider `CCn1c2ccccc2c2nnc(SCC(=O)NCCOC)nc21`, for which the “GTP binding, % of control” value was 66.5% (inactive).

As for `CCOCCCNc1nc(=S)[nH]c2cc(OC)c(OC)cc12`, the “GTP binding, % of control” value was 67.7% (inactive).

On to `Cc1ccc(-c2c(C(=O)O)c(C(=O)O)c3n2CCC3)cc1`, for which the “GTP binding, % of control” value is 63% (inactive).

With `Clc1ccc(CN(Cc2ccc(Cl)cc2)c2nn[nH]n2)cc1`, the “GTP binding, % of control” value is 77.6% (inactive).

For another test, the target named is Ras-related C3 botulinum toxin substrate 1 (Homo sapiens) (UniProt P63000). Kind of test: wildtype Rac1 GTP binding inhibitors, dose response, biochemical, multiplex bead flow cytometry (AID 1340). The note with it: GST-Rac1 beads, Bodipy-FL-GTP binding; at 100 µM (top of the series) unless noted. (A flow cytometer gives signals particle by particle.)
`NC(=O)c1c(NC(=O)c2cnccn2)sc2c1CCCC2`: the GTP binding signal, raw median fluorescence (lower = inhibition) (MCF (arbitrary fluorescence units)) was 217.

The compound `COc1ccc(CC(=O)Nc2ccc(S(=O)(=O)NC(C)C)cc2)cc1` yielded a GTP binding signal, raw median fluorescence (lower = inhibition) (MCF (arbitrary fluorescence units)) of 0.

Consider `Cc1cccc(CN2C(=O)N/C(=C/c3ccc(C)s3)C2=O)c1`, for which the GTP binding signal, raw median fluorescence (lower = inhibition) (MCF (arbitrary fluorescence units)) was 201.

With `COc1ccc(S(=O)(=O)N2CCOCC2)cc1C(=O)Nc1nc2ccccc2s1`, the GTP binding signal, raw median fluorescence (lower = inhibition) (MCF (arbitrary fluorescence units)) came out at 153.

Consider `Cc1n[nH]c(=S)c2nn(-c3cccc(Cl)c3)c(C)c12`, for which the GTP binding signal, raw median fluorescence (lower = inhibition) (MCF (arbitrary fluorescence units)) stood at 217.

The compound `O=C(O)c1ccc(CNCc2ccc(F)cc2)cc1` showed a GTP binding signal, raw median fluorescence (lower = inhibition) (MCF (arbitrary fluorescence units)) of 260.

In the case of `CCOc1ccc(NC(=S)N=Nc2c(O)[nH]c3ccccc23)cc1`, the GTP binding signal, raw median fluorescence (lower = inhibition) (MCF (arbitrary fluorescence units)) is 170.

Take `COc1cccc(Nc2c(F)c(F)c(F)c(F)c2C(=O)O)c1`: the GTP binding signal, raw median fluorescence (lower = inhibition) (MCF (arbitrary fluorescence units)) is 0.

In the case of `Oc1c(C(c2ccccn2)N2CCOCC2)ccc2cccnc12` (stereo not given), the GTP binding signal, raw median fluorescence (lower = inhibition) (MCF (arbitrary fluorescence units)) turned out to be 0.

Compound `COc1ccc2c(c1)c(C(=O)O)cn2CCOc1ccccc1C` yielded a GTP binding signal, raw median fluorescence (lower = inhibition) (MCF (arbitrary fluorescence units)) of 59.4.

The compound `Cc1cccc(C)c1CCNc1ncccc1C(=O)O` came in with a GTP binding signal, raw median fluorescence (lower = inhibition) (MCF (arbitrary fluorescence units)) of 67.9.

`Cc1[nH]c2ccccc2c1C(=O)CNc1nccs1` had a GTP binding signal, raw median fluorescence (lower = inhibition) (MCF (arbitrary fluorescence units)) of 0.

In turn, `CCCCCCCCCCCC(=O)c1c(O)cccc1O` yielded a GTP binding signal, raw median fluorescence (lower = inhibition) (MCF (arbitrary fluorescence units)) of 241.

`CCOc1ccc(-n2c(C)nc3cc(C(=O)NCc4ccc5c(c4)OCO5)ccc32)cc1` returned a GTP binding signal, raw median fluorescence (lower = inhibition) (MCF (arbitrary fluorescence units)) of 163.

`COc1ccc(S(=O)(=O)N2CCN(CC(=O)Nc3cc(C(F)(F)F)ccc3Cl)CC2)cc1` had a GTP binding signal, raw median fluorescence (lower = inhibition) (MCF (arbitrary fluorescence units)) of 182.

As to `COc1cc(/C=N\NC(=O)CNC(=O)C2COc3ccccc3O2)ccc1O` (stereo not given), the GTP binding signal, raw median fluorescence (lower = inhibition) (MCF (arbitrary fluorescence units)) was 191.

Consider `Cc1cc(C)cc(Nc2cc(C(=O)O)c3ccccc3n2)c1`, for which the GTP binding signal, raw median fluorescence (lower = inhibition) (MCF (arbitrary fluorescence units)) is 30.7.

`Cc1sc2nc3c4ccccc4c(NCc4ccco4)nn3c(=O)c2c1C` registered a GTP binding signal, raw median fluorescence (lower = inhibition) (MCF (arbitrary fluorescence units)) of 123.

Compound `COc1ccccc1Nc1nc(-c2c(C)nc3ncccn23)cs1` showed a GTP binding signal, raw median fluorescence (lower = inhibition) (MCF (arbitrary fluorescence units)) of 117.

Turning to `O=C(O)c1cc(C(=O)O)cc(-c2ccc(/C=c3/sc4nc5ccccc5n4c3=O)o2)c1`, the GTP binding signal, raw median fluorescence (lower = inhibition) (MCF (arbitrary fluorescence units)) worked out at 185.

Compound `CC(=O)Nc1cccc(C#CC(=O)c2ccc([N+](=O)[O-])cc2)c1` had a GTP binding signal, raw median fluorescence (lower = inhibition) (MCF (arbitrary fluorescence units)) of 104.

Compound `CC(C)c1nc2oc3c(=O)[nH]cnc3c2c2c1CCC2` showed a GTP binding signal, raw median fluorescence (lower = inhibition) (MCF (arbitrary fluorescence units)) of 138.

`OCCC1CN(Cc2ccccc2O)CCN1CCc1ccccc1` (stereo not given): the GTP binding signal, raw median fluorescence (lower = inhibition) (MCF (arbitrary fluorescence units)) is 255.

For the compound `Cc1ccccc1-n1c(SCc2c(C)noc2C)nnc1-c1cccnc1`, the GTP binding signal, raw median fluorescence (lower = inhibition) (MCF (arbitrary fluorescence units)) worked out at 195.

In the case of `COc1ccc(C2=Nn3c(nnc3-c3ccccn3)SC2)cc1OC`, the GTP binding signal, raw median fluorescence (lower = inhibition) (MCF (arbitrary fluorescence units)) stood at 112.

Consider `C/C(=N\NC(=O)c1ccc(Cl)c(S(=O)(=O)Nc2ccccc2Cl)c1)c1ccncc1`, for which the GTP binding signal, raw median fluorescence (lower = inhibition) (MCF (arbitrary fluorescence units)) is 92.

With `O=S(=O)(CC(CN1CCOCC1)N1CCOCC1)c1ccccc1` (stereo not given), the GTP binding signal, raw median fluorescence (lower = inhibition) (MCF (arbitrary fluorescence units)) amounted to 310.

With `COc1cc(CCNc2ccc3nnc(-c4ccccc4)n3n2)cc(OC)c1OC`, the GTP binding signal, raw median fluorescence (lower = inhibition) (MCF (arbitrary fluorescence units)) came out at 123.

On to `COc1ccc(N(CC(=O)Nc2cccc(C)c2C)S(=O)(=O)c2c(C)n[nH]c2C)cc1`, for which the GTP binding signal, raw median fluorescence (lower = inhibition) (MCF (arbitrary fluorescence units)) was determined as 170.

`COc1ccc(-c2nn3c(-c4ccccn4)nnc3s2)cc1OC` returned a GTP binding signal, raw median fluorescence (lower = inhibition) (MCF (arbitrary fluorescence units)) of 137.

For `O=C(O)C1=C[C@H](c2ccc(C(F)(F)F)cc2)C[C@H](OCc2ccc(CO)cc2)O1`, the GTP binding signal, raw median fluorescence (lower = inhibition) (MCF (arbitrary fluorescence units)) was found to be 246.

The compound `N#CCc1c(C#N)c(N)nc(N2CCN(C=O)CC2)c1C#N` gave a GTP binding signal, raw median fluorescence (lower = inhibition) (MCF (arbitrary fluorescence units)) of 170.

Turning to `Cc1ccc(Nc2cc(C(=O)O)c3ccccc3n2)cc1C`, the GTP binding signal, raw median fluorescence (lower = inhibition) (MCF (arbitrary fluorescence units)) was found to be 31.9.

On to `Cc1ccc(C2=NN(S(=O)(=O)c3ccccc3)C(c3ccccc3O)C2)cc1` (stereo not given), for which the GTP binding signal, raw median fluorescence (lower = inhibition) (MCF (arbitrary fluorescence units)) was determined as 158.

Consider `Cc1ccccc1COc1cccc(C)c1C(=O)O`, for which the GTP binding signal, raw median fluorescence (lower = inhibition) (MCF (arbitrary fluorescence units)) turned out to be 56.1.

`CCn1c(SCC(=O)O)nnc1-c1cc2c(C)nn(-c3ccccc3)c2s1` displayed a GTP binding signal, raw median fluorescence (lower = inhibition) (MCF (arbitrary fluorescence units)) of 128.

Turning to `CCn1c2ccccc2c2nnc(SCC(=O)NCCOC)nc21`, the GTP binding signal, raw median fluorescence (lower = inhibition) (MCF (arbitrary fluorescence units)) came to 0.

Compound `CCOCCCNc1nc(=S)[nH]c2cc(OC)c(OC)cc12` came in with a GTP binding signal, raw median fluorescence (lower = inhibition) (MCF (arbitrary fluorescence units)) of 111.

For the compound `Cc1ccc(-c2c(C(=O)O)c(C(=O)O)c3n2CCC3)cc1`, the GTP binding signal, raw median fluorescence (lower = inhibition) (MCF (arbitrary fluorescence units)) was determined as 239.

Compound `Clc1ccc(CN(Cc2ccc(Cl)cc2)c2nn[nH]n2)cc1` showed a GTP binding signal, raw median fluorescence (lower = inhibition) (MCF (arbitrary fluorescence units)) of 246.
